Measurements taken from PubChem BioAssay (NCI).
About 83,000 compounds went through this panel and 20% of them were active in at least one assay; those are over-represented in the sample as a whole.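 48-hour exposure, single concentration, 96-well plates; percent growth endpoint where 0 means no net growth. Active: below 10.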 Values without a mark were called inactive. Active and inactive are the calls of the source.

These molecules were tested on SK-MEL-5 melanoma (assay: NCI-60 one-dose screen, 48 h (100 = growth as untreated, 0 = no growth, -100 = all killed)). Conditions: 10 µM unless noted.
Method: Growth inhibition of the SK-MEL-5 human tumor cell line is measured as a screen for anti-cancer activity. Cells are grown in 96 well plates and exposed to the test compound for 48 hours. Compounds are tested at a single concentration, which is 10^-5 M for most compounds. The reported endpoint is percent growth (GI% or GIPRCNT), where numbers from 0 - 100% represent growth inhibition, and numbers from -100% - 0 represent cell death. For example, a value of 40 represents 60% growth inhibition. A value of 0 means no net growth occurred over the course of the experiment. A value of -40 indicates 40% of cells at the beginning of the experiment died by the end of the experiment. A value of -100 means all cells are dead at the end of the experiment.
NCI-60 Human Tumor Cell Lines Screen was performed using the standard one-dose NCI protocol, which is described in more detail at https://dtp.cancer.gov/discovery_development/nci-60/default.htm.
Compounds with GIPRCNT values below 10 were considered active. Activity score was based on GIPRCNT using the following formula: […]
Score is 0 for GIPRCNT values of 100 or above, 50 for GIPRCNT values of 0, and 100 for GIPRCNT values of -100.

Question: CC(=O)c1c(C)[nH]c(-c2nc3ccc(N4CCN(C)CC4)cc3[nH]2)c1-c1ccccc1 was tested. Which growth did it give?
Answer: 11.8%

Question: Which growth does the source give for CSc1nnc2c(=O)n(C)c(=O)n(C)c2n1 here?
Answer: 106%

Question: For CC(C)(C)OC(=O)N1CCN(c2ccc(N)cc2)C(=O)C1, which growth is on record?
Answer: 99.2%

Question: For O=C1Nc2ccccc2/C1=C\c1cccc(/C=C2/C(=O)Nc3ccccc32)n1, which growth is on record?
Answer: -99.1% (active)

Question: With COc1cc(/C=C/C(=O)c2ccc(Nc3ncnc4ccccc34)cc2)cc(OC)c1 as the molecule, how does the growth read?
Answer: 90.8%

Question: For Clc1nc(Cl)c2ncn(CCOCCn3cnc4c(Cl)nc(Cl)nc43)c2n1, which growth is on record?
Answer: -91.5% (active)

Question: Which growth does the source give for CC(=O)OCCCCCNc1ccccc1 here?
Answer: 106%

Question: For COc1ccc(-c2nc(N/N=C/c3cccc(Br)c3)nc(N3CCOCC3)c2C#N)cc1, which growth is on record?
Answer: 72%

Question: With CNC(=O)c1c(NC(=O)c2ccc(C(C)C)cc2)sc2c(CN(C)C)c(O)ccc12 as the molecule, how does the growth read?
Answer: 96%

Question: How did the growth turn out when C=C(C)[C@@H]1CC[C@]2(C(=O)NCC(=O)OC)CC[C@]3(C)[C@H](CC[C@@H]4[C@@]5(C)Cc6c([nH]c7ccccc67)C(C)(C)[C@@H]5CC[C@]43C)[C@@H]12 was run?
Answer: 81.7%

Question: CC1(C)CN(c2cnc(C(=O)Nc3cc(F)cc4cccnc34)cn2)CCN1 was tested. Which growth did it give?
Answer: 89.3%

Question: With Cc1c([N+](=O)[O-])cc(C(C)(C)C)cc1[N+](=O)[O-] as the molecule, how does the growth read?
Answer: 99.7%

Question: With Nc1c(Cl)cc([N+](=O)[O-])cc1Br as the molecule, how does the growth read?
Answer: 98.9%

Question: How did the growth turn out when C[C@H]1[C@H](C)CC[C@]2(CO)CC[C@]3(C)C(=CC[C@@H]4[C@@]5(C)Cc6c([nH]c7ccccc67)C(C)(C)[C@@H]5CC[C@]43C)[C@H]12 was run?
Answer: 97.5%

Question: For CC(C)C1C2=C(NCCN1C(=O)Cc1ccccc1)C(C)(C)N(Cc1ccccc1)C2=O (stereo not given), which growth is on record?
Answer: 104%

Question: COc1cccc(C(Cc2ccccc2)Nc2ccccc2)c1OC (stereo not given) was tested. Which growth did it give?
Answer: 97.1%

Question: For CCCCCCCCCCCCCCCC(=O)OC[C@@]1(O)C[C@@]23CC[C@@H]4C(C)(C)[C@H](O)CC[C@@]4(C)[C@@H]2CC[C@H]1C3, which growth is on record?
Answer: 102%

Question: For CN1CCN(C(=O)[C@]2(C)CC[C@]3(C)CC[C@]4(C)C(=CC(=O)[C@@H]5[C@@]6(C)CCC(=O)NC(C)(C)[C@@H]6CC[C@]54C)[C@@H]3C2)CC1, which growth is on record?
Answer: 88.8%

Question: How did the growth turn out when O=C(N=Nc1c(O)[nH]c2ccc(F)cc12)c1cc2ccccc2[nH]1 was run?
Answer: 99.7%

Question: COc1ccc(/C=C/c2n[nH]c3ccc(N4CCOC4=O)cc23)cc1 was tested. Which growth did it give?
Answer: 11.7%

Question: Which growth does the source give for CCCCCCCCCCCC(=O)C(CCCCCCCCCC)C(=O)Nc1ccccc1 (stereo not given) here?
Answer: 97.9%

Question: With c1ccc(-c2nn(-c3ccccc3)[n+](-c3ccccc3-c3ccccc3)n2)cc1 as the molecule, how does the growth read?
Answer: -25.8% (active)

Question: With O=C1c2ccccc2C(=O)c2c(NCCN=Cc3ccccc3O)cccc21 as the molecule, how does the growth read?
Answer: 61.9%

Question: Which growth does the source give for O=C(NNc1nc(Cl)nc(N2CCN(C(c3ccccc3)c3ccccc3)CC2)n1)c1ccccc1 here?
Answer: 79.4%

Question: For COc1ccc(/C=N/C2=C(C#N)C(c3ccccc3[N+](=O)[O-])c3ccc4ccccc4c3O2)cc1 (stereo not given), which growth is on record?
Answer: 81.9%

Question: Which growth does the source give for c1ccc(CCSc2ncnc3nc[nH]c23)cc1 here?
Answer: 85.1%

Question: With NC(=O)c1cccc(-c2cc(C(N)=O)ccc2Cl)c1 as the molecule, how does the growth read?
Answer: 14.9%

Question: For Fc1cc(C2=NNC(c3ccc[nH]3)C2)ccc1-n1ccc(C(F)(F)F)n1 (stereo not given), which growth is on record?
Answer: 98%

Question: How did the growth turn out when CCCCCCC/C=C/[C@H]1O[C@]2(O)C(=O)C=C3C[C@@H](O[C@@H]4O[C@H](CO)[C@@H](O)C(O)[C@@H]4O)C[C@@H]3[C@H]2C=C1C (stereo not given in full) was run?
Answer: 6.77% (active)

Question: How did the growth turn out when Cc1ccc2[nH]c(=O)cc(-n3nncc3COc3ccc(C=O)cc3)c2c1 was run?
Answer: 101%

Question: Which growth does the source give for Cc1cc(Nc2cccc(C(F)(F)F)c2)n2c(nc3ccccc32)c1C#N here?
Answer: 4.24% (active)

Question: How did the growth turn out when COc1cccc(-c2nc3occn3c2-c2ccnc(NCCCNS(=O)(=O)c3cccc(F)c3)n2)c1 was run?
Answer: 48.2%

Question: With CCCCOc1ccc(/C=N/Nc2cc(C)nc3ccc(Cl)cc23)cc1 as the molecule, how does the growth read?
Answer: 71.8%

Question: How did the growth turn out when CCNC(=O)c1[nH]cc(-c2ccc(OC)cc2)c1-c1cc(OC)c(OC)c(OC)c1 was run?
Answer: 16%

Question: How did the growth turn out when O=C(CN1CCOCC1)Nc1ccc2ncnc(Nc3ccc(Oc4cccc(C(F)(F)F)c4)c(Cl)c3)c2c1 was run?
Answer: 58.9%

Question: For O=C(N/N=C/c1ccncc1)c1ccccc1Nc1cccc(C(F)(F)F)c1, which growth is on record?
Answer: 76%

Question: With CCN(CCNc1cc(OC)cc2cccnc12)CCc1ccccc1 as the molecule, how does the growth read?
Answer: 95.3%

Question: How did the growth turn out when Cn1c2c(Cl)c(Cl)ccc2c2cc(N)[nH]c(=O)c21 was run?
Answer: 81.7%

Question: O=C1CCCCCCCCC(O)C(O)CCCC(c2cccs2)O1 (stereo not given) was tested. Which growth did it give?
Answer: 91%

Question: How did the growth turn out when Cc1ccc2nc3c(cc2c1)CSc1nnc(-c2ccc[nH]c2=S)n1N3 was run?
Answer: 96.4%
